Laboratory results reported in PubChem BioAssay AID618 (Sanford-Burnham Center for Chemical Genomics, 2007).
Among all 87,000 compounds or so, about 540 (0.62%) were called active. The sample holds actives, similar compounds and a random draw of the others, so the mix is not that of the screen. The rule behind the calls is not given here. Results with a measured potency or affinity are listed apart.

Experiment: inhibitors of MT1-MMP promoter transcription, cell-based, luciferase reporter, luminescence (AID 618);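 note: actives suppress MT1-MMP promoter-driven transcription so potencies describe inhibitors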
Conditions: MT1-MMP promoter luciferase reporter cells

outcome, active:
Cc1csc(NC(=O)c2cc3c(s2)CCC3)n1
Cc1nnc(Sc2nc(Sc3nnc(C)s3)nc(N3CCN(C)CC3)n2)s1
CCc1ccc2oc(-c3cc(N)ccc3O)nc2c1
Cc1ccc(C(=O)/C=C/Nc2cccc(O)c2)cc1
COc1ccc(OCc2cccc(C(=O)O)c2)cc1
N#Cc1c(/N=C/c2cccs2)sc2c1CCCCC2
c1ccc(-c2noc(-c3ccc4c(c3)OCO4)n2)nc1
Oc1cccc2ccc(Nc3ccccn3)nc12
COCCOC(=O)c1[nH]c2c(c1C)C(=O)CC(c1ccco1)C2 (stereo unspecified)

outcome, inactive:
Nc1cccc(-c2nc3ccccc3s2)c1
CCCc1ccc(-c2ccc(C(=O)O)cc2)nc1
CCOC(=O)c1c(COC(=O)c2ccco2)nc2ccccc2[n+]1[O-]
CCc1c(-c2ccccc2)nc2nc(C)c(C)nn12
COc1ccccc1NC(=O)NC(=O)N(C(C)C)S(C)(=O)=O
COc1ccccc1C(=O)Nc1ccc2c(c1)nc1n2CCSC1
O=C(NCC(c1cccs1)N1CCOCC1)c1ccco1 (stereo unspecified)
CCOc1ccc(Br)cc1/C(C)=N\NC1=NCCN1
CC(C)c1ccc2oc(-c3ccc(NC(=O)c4ncn[nH]4)cc3)nc2c1
COC(=O)c1ccccc1NC(=O)NCc1ccco1
COc1ccccc1-c1nnc(SCC(=O)O)n1C
CCSc1nnc(NC(=O)CSc2nc3c(c(=O)n2C)SC(C)C3)s1 (stereo unspecified)
CCOC(=O)C(C(=O)OCC)=C1OC(=O)c2ccccc21
CC(C)(C)NCC(O)COc1ccccc1C(=O)CCc1ccccc1 (stereo unspecified)
COc1ccc(/C(C)=N\n2cnnc2)cc1
COc1ccc(OC(C)C(=O)N2CC(C)OC(C)C2)cc1 (stereo unspecified)
COc1ccc(OC)c(Nc2cc(C)nc3ccccc23)c1
COc1ccc(C2=Nn3c(nnc3-c3ccccc3)SC2)cc1OC
C(=N\n1cnnc1)/c1ccc(OCc2cccc3ccccc23)cc1
CCn1nc(C(=O)NC2=NCCS2)c2ccccc2c1=O
CCc1ccc(-c2nn[nH]n2)cc1
c1ccc(-c2noc(CSc3nnc(Cc4cccs4)n3-c3ccccc3)n2)cc1
COC(=O)c1ccc(S(=O)(=O)c2ccccc2)c(N)c1
Cc1ccc(-c2ccccc2NC(=O)CCl)o1
O=C(CCCOc1ccc(Cl)cc1Cl)N1CCN(c2ccccn2)CC1
COCCNC(=O)Nc1ccc2nc(C)sc2c1
COc1cccc(NC2=NCC(=O)N2Cc2cccs2)c1
CN(C)/C=N/c1c(C#N)nnn1Cc1ccccc1
CC1CN/C(=C\C(=O)c2ccc(Cl)cc2)C(=O)N1 (stereo unspecified)
O=c1ccc2ccc(OCc3nnc(-c4ccccc4Br)o3)cc2o1
COc1ccc(-c2noc(CCC(=O)O)n2)cc1
CCOc1ccc(N(CC(=O)NCC2CCCO2)S(=O)(=O)c2ccc(SC)cc2)cc1 (stereo unspecified)
CCOC(=O)CCc1c(C)n(CC)c2cc(-c3ccccc3OC)nn2c1=O
C=CCNc1ncnc2c1cnn2-c1cccc(C)c1
CCCC(C)NC(=O)C1CCN(S(=O)(=O)c2ccccc2)CC1 (stereo unspecified)
O=C(Nc1ccc2c(c1)OCO2)c1cncc(Br)c1
COc1ccc(-c2nc3n(c2Br)CCC3)cc1
Cc1ccc(N=Cc2ccc(N(C)C)cc2)cc1
O=C1NC2(CCOc3ccccc32)C(=O)N1CC(=O)N(Cc1ccccc1)C1CCS(=O)(=O)C1 (stereo unspecified)
C=CCn1c(COc2cccc3ccc(C)nc23)nnc1SCC(=O)O
Cc1c(C(=O)OCCOC(C)C)[nH]c2c1C(=O)CC(C)(C)C2
CCOC(=O)C1CCCCN1C(=O)CCc1c(C)nc2ncnn2c1C (stereo unspecified)
CCOc1cc(/C=N/n2cnnc2)cc(Br)c1O
COc1ccc(OC)c(NC(=O)C2CCCNC2=O)c1 (stereo unspecified)
O=C(CSc1nnc(COc2ccc(Cl)cc2)o1)N1CCN(c2ccccc2)CC1
CSCC[C@H](NC(=O)OC(C)(C)C)c1nnc(SCC(N)=O)o1
COc1cc(C(=O)Nc2cc(C)ccn2)cc(OC)c1OC
COc1ccccc1CC(=O)N1CCN(c2cccc(C(F)(F)F)c2)CC1
CCCn1c(=S)[nH]c2cc(OC)c(OC)cc2c1=O
Cc1ccc(Cn2c(NCCc3ccccc3)nc3c2c(=O)n(C)c(=O)n3C)cc1
Nc1nc(-c2cccc(Br)c2)cs1
Cc1cc(NC(=O)c2ccccc2)sc1C
